Measurements from PubChem BioAssay (EPA / NIEHS).
Records with an inconclusive call do not appear. Activity calls are given as the source filed them. The calls were made as follows: active = hit-call score of the fitted dose curve at least 0.9, where 1 is the maximum; inconclusive = response in the unintended direction; inactive = score below 0.9.

Biological target: human Vitamin D Receptor (VDR), VDR (gene 7421) (UniProt P11473)
Test: ATG_VDR_TRANS: Attagene TRANS-FACTORIAL HepG2 Assay for human Vitamin D Receptor (VDR) (AID 2283022)
Outline: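 Steps: transfect HepG2 with GAL4-UAS-driven reporter constructs; dose compounds 24 h; isolate RNA, reverse-transcribe, PCR-amplify with 6-FAM-labelled primer extension and HpaI digestion; quantify fragments by capillary electrophoresis relative to DMSO.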

Chain of human Vitamin D Receptor (VDR), VDR (gene 7421) (P11473 whole entry, looked up): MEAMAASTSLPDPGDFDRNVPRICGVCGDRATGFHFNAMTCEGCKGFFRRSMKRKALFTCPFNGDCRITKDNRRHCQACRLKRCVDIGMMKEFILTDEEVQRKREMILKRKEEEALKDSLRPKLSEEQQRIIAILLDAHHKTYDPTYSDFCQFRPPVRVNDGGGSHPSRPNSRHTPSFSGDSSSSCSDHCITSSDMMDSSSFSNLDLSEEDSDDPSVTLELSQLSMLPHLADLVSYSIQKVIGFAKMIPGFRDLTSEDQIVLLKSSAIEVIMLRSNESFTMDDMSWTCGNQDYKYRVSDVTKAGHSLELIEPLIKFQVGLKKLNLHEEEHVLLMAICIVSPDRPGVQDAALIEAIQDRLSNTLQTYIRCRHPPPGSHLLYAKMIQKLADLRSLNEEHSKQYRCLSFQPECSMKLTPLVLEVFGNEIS

SMILES | outcome
C=C(C)C1CC=C(C)C(OC(C)=O)C1 (stereo unspecified) | inactive
CC(C)=NNC(N)=S | inactive
Cc1cc(C)c(C=O)c(C)c1 | inactive
CC1=NN(c2ccc(S(=O)(=O)O)cc2)C(=O)C1N=Nc1ccccc1 (stereo unspecified) | inactive
Cc1ccccc1CCO | inactive
CCCCOCCOCCOC(C)=O | inactive
CC1=CCC2CC1C2(C)C (stereo unspecified) | inactive
CC(=O)C(C)C | inactive
CC(C)OC(=O)c1ccccc1 | inactive
CC1(C)[C@@H]2CC[C@@]1(C)C(=O)C2 | inactive
CCC[Si](OC)(OC)OC | inactive
CC(=O)OCCc1ccccc1 | inactive
C=C[Si](OCCOC)(OCCOC)OCCOC | inactive
CC(=O)OC(C)c1ccccc1 (stereo unspecified) | inactive
C=CC(C)(CCC=C(C)C)OC(=O)C=Cc1ccccc1 (stereo unspecified) | inactive
CCCCC(CC)COC(=O)/C=C/c1ccc(OC)cc1 (stereo unspecified) | inactive
CCCC=C(C=O)CC | inactive
c1ccc2cnccc2c1 | inactive

SMILES | outcome
CC(=O)OCc1ccccc1 | inactive
COc1nccnc1CC(C)C | inactive
CCC1COC(=O)O1 (stereo unspecified) | inactive
CC1CCC(=O)C1=O (stereo unspecified) | inactive
Cc1cc(C)n(CO)n1 | inactive
CCCC(CC)c1ccccc1 (stereo unspecified) | inactive
C=C[C@@]1(C)CC(=O)[C@]2(O)[C@@]3(C)[C@@H](O)CCC(C)(C)[C@@H]3[C@H](O)[C@H](OC(C)=O)[C@@]2(C)O1 | inactive
O=C(OCCc1ccccc1)c1ccccc1 | inactive
CC1(C)C(=O)N(CO)C(=O)N1CO | inactive
COc1cc(O)c(C(=O)c2ccccc2)cc1S(=O)(=O)O | inactive
NNS(=O)(=O)c1ccc(Oc2ccc(S(=O)(=O)NN)cc2)cc1 | inactive
CCC(C)c1ccccc1 (stereo unspecified) | inactive
O=C(O)/C=C/c1ccccc1 | inactive
CCCCc1ccc(Cl)cc1 | inactive
CC(C)(CO)COC(=O)C(C)(C)CO | inactive
CC1=CC(C)C(C=O)CC1 (stereo unspecified) | inactive
CCCCC/C=C\C/C=C\CCCCCCCC(=O)O | inactive
COC(Cc1ccccc1)OC | inactive
